Assay results reported in PubChem BioAssay (NCI).
About 79,000 compounds went through this panel and 15% of them were active in at least one assay; those are over-represented in the sample as a whole. Cut-off read from the data, not from the text of the source: active = growth inhibition above about 70%; inactive = the rest.

Experiments:
[1] = NCI Yeast Anticancer Drug Screen. Data for the rad50 strain (AID 155);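 note: 0% = growth of vehicle-only cultures of the same strain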; conditions: S. cerevisiae rad50 strain growth inhibition; at 50.0 µM; stronger effect = higher value
How it was run: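 DNA repair mutant yeast, compound exposure, growth read-out; inhibition is taken relative to vehicle.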

[2] = NCI Yeast Anticancer Drug Screen. Data for the mec2-1 strain (AID 157); conditions: S. cerevisiae mec2-1 strain, at 50.0 µM, stronger effect = higher value
How it was run: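 Test agents were screened against the mec2-1 yeast strain, with defined DNA repair or cell cycle alteration. Growth was scored as inhibition against vehicle-only controls.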

[3] = NCI Yeast Anticancer Drug Screen. Data for the sgs1 mgt1 strain (AID 161);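 note: 0% = growth of cultures given vehicle only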; conditions: S. cerevisiae sgs1 mgt1 strain, at 50.0 µM, stronger effect = higher value
How it was run: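 Genetically altered yeast, compound exposure, growth inhibition relative to vehicle.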

[4] = NCI Yeast Anticancer Drug Screen. Data for the cln2 rad14 strain (AID 165);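 note: 0% = growth equal to vehicle treated cultures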; conditions: S. cerevisiae cln2 rad14 strain, at 50.0 µM, stronger effect = higher value
How it was run: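 Growth of compound-exposed yeast (cln2 rad14 genotype) measured and expressed as inhibition relative to vehicle.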

[5] = NCI Yeast Anticancer Drug Screen. Data for the bub3 strain (AID 167); conditions: S. cerevisiae bub3 mutant strain, at 50.0 µM, stronger effect = higher value
How it was run: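 In this screen, a yeast mutant lacking normal mitotic checkpoint function is challenged with compound. Relative growth versus vehicle gives the inhibition value.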

[6] = NCI Yeast Anticancer Drug Screen. Data for the mlh1 rad18 strain (AID 175); conditions: S. cerevisiae mlh1 rad18 strain growth inhibition; at 50.0 µM; stronger effect = higher value
How it was run: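 In this whole-cell yeast screen, a strain with altered DNA damage repair is challenged with compound, and its growth is measured against matched vehicle-treated controls.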

Measured: growth inhibition

CCOCc1ccccc1C(O)(c1ccc(OC)cc1)c1ccccc1OC (stereo unspecified)
inactive: [1] 37.6% | [2] 16.3% | [3] 40.9% | [4] 50.8% | [5] 6.85% | [6] 57.4%

O=C(CP(c1ccccc1)c1ccccc1)c1cccc(C(=O)CP(c2ccccc2)c2ccccc2)c1
inactive: [1] -4.3% | [2] -22.1% | [3] -5.05% | [4] -8.6% | [5] -14.3% | [6] -19.4%

CCN(CC)[Si](C)(C)N(CC)CC
inactive: [1] -20.2% | [2] -24.4% | [3] -1.2% | [4] -41% | [5] -4.5% | [6] 8.1%

COc1ccc2c(c1)-c1cc(OC)ccc1C2c1ccccc1
inactive: [1] -1.1% | [2] -9.15% | [3] -7.6% | [4] -57.5% | [5] 5.15% | [6] -7.25%

CC(=O)OCCNc1ccccc1
inactive: [1] -5.05% | [2] 0.2% | [3] 10.2% | [4] -5% | [5] -2.75% | [6] 20.3%

COc1cc(/C=C/C(=N\NC(=S)NN)c2sc(NNC(C)=O)nc2C)ccc1O
inactive: [1] 22.5% | [2] -4.5% | [3] 21.7% | [4] 9.1% | [5] 15.5% | [6] 19.2%

C[C@]12CCC(=O)C(O)=C1CCC2=O
inactive: [1] 2.6% | [2] -7.35% | [3] -5.3% | [4] -14.9% | [5] 3.8% | [6] 4.5%

NC(=O)c1ccc(I)cc1
inactive: [1] 1.75% | [2] 9.3% | [3] 4% | [4] -30.1% | [5] -37% | [6] 8.25%

CC(=N\N=C(c1ccccc1)c1ccccc1)/C(C)=N/N=C(c1ccccc1)c1ccccc1
inactive: [1] -22.1% | [2] -8.15% | [3] -13.8% | [4] -9% | [5] -1.15% | [6] -17.8%

O=C(CC1=NC2NN(c3ccccc3)C(=O)C2=C1CC(=O)c1ccc(F)cc1)c1ccc(F)cc1 (stereo unspecified)
inactive: [1] 40.2% | [2] 20.6% | [3] 23.2% | [4] 13.1% | [5] 5.65% | [6] 38.9%

Cc1cc(S(=O)(=O)Nc2nnc3cc(C(F)(F)F)cc(C)n23)c(S)cc1Cl
inactive: [1] -19.6% | [2] -26.8% | [3] -38.1% | [4] -15.8% | [5] -19.9% | [6] -14.2%

CCCCC[N+]1([O-])CCOCC1
inactive: [1] 4.05% | [2] -4.1% | [3] -7.1% | [4] -24.4% | [5] -3.1% | [6] 1.05%

CCCCCCCCCCCCCCCCCC(=O)Oc1c(C(C)CC)cc([N+](=O)[O-])cc1[N+](=O)[O-] (stereo unspecified)
inactive: [1] 13.2% | [2] 25% | [3] 46.2% | [4] 2.85% | [5] 10.1% | [6] 53.9%

O=C(CCCl)Nc1cccc(CCC(=O)c2ccccc2NC(=O)CCCl)c1
inactive: [1] -8.1% | [2] -18.1% | [3] -4.2% | [4] -15.9% | [5] -7.1% | [6] -10.4%

CCOC(=O)C1(F)S(=O)(=O)OCCOS1(=O)=O
inactive: [1] -12.9% | [2] -9.95% | [3] -11.4% | [4] -18.4% | [5] 6.3% | [6] -9.8%

CCCCC1C/C=C/C=C/C=C/C=C/C(OC2OC(C)C(O)C(N)C2O)CC2OC(O)(CC(O)CC3OC3/C=C/C(=O)O1)CC(O)C2C(=O)O (stereo unspecified)
inactive: [1] 30.6% | [2] 9.5% | [3] 2.75% | [4] 17.6% | [5] -1.7% | [6] 11.2%

CCCCOB(OCCCC)Oc1c(C(C)(C)C)cccc1C(C)(C)C
inactive: [1] 2.7% | [2] -4.6% | [3] -4.7% | [4] 9.8% | [5] -5.65% | [6] 3.75%

Nc1ncnc(N)c1NC(=O)c1ccccc1
inactive: [1] -16.4% | [2] -19.6% | [3] -24.4% | [4] -21.4% | [5] 3.25% | [6] 14.6%

Cn1c(-c2ccc(-c3cc(-c4cccs4)c(-c4cccs4)n3C)cc2)cc(-c2cccs2)c1-c1cccs1
inactive: [1] 11.7% | [2] -15% | [3] 14.8% | [4] -16.9% | [5] 1.55% | [6] 17.8%

O=C(Nc1ccc(C(=O)CCl)cc1)Nc1ccc(C(=O)CCl)cc1
inactive: [1] 8.65% | [2] 14.1% | [3] 20.2% | [4] 0.35% | [5] 12.9% | [6] 14.6%

O=C(Cc1ccccc1)c1c[nH]c2c(O)ccc(O)c12
inactive: [1] -15.1% | [2] -9.25% | [3] -12.3% | [4] -49.1% | [5] -13.9% | [6] -8.45%

O=C(OC1OC(COCc2ccccc2)C(OCc2ccccc2)C1OCc1ccccc1)c1ccc([N+](=O)[O-])cc1 (stereo unspecified)
inactive: [1] 25.2% | [2] -12.2% | [3] 16.2% | [4] -26.1% | [5] -5.3% | [6] -1.35%

CC(C)(c1ccccc1)C(C)(C)c1nc(-c2ccccc2)cc(-c2ccccc2)n1
inactive: [1] -23.4% | [2] 4.95% | [3] -4.65% | [4] -95% | [5] -0.95% | [6] -11.8%

N=C(N)c1cccc(NC(=O)CCc2ccccc2)c1
inactive: [1] -7.3% | [2] -14.6% | [3] -17.8% | [4] -29.1% | [5] 0.95% | [6] 1.9%

O=C(Nc1ccc(Cl)cc1)NS(=O)(=O)c1coc2cc(F)ccc2c1=O
inactive: [1] 7% | [2] -11.2% | [3] -23.6% | [4] 31.6% | [5] 16.4% | [6] 11.4%

NC(N)=NCCCCNCCCN=C(N)N
inactive: [1] -23.2% | [2] -42.8% | [3] 1.55% | [4] 3.35% | [5] -16.4% | [6] -15.7%

COc1ccc(C2CC(=O)Oc3ccccc3O2)cc1 (stereo unspecified)
inactive: [1] 39% | [2] 16.4% | [3] 32.2% | [4] 27.9% | [5] 23.6% | [6] 38.1%

COc1ccc(/C=C(\Cl)c2ccc(OC)cc2)cc1
inactive: [1] -2.9% | [2] 3.8% | [3] -26.6% | [4] -18.1% | [5] 5.6% | [6] -26.8%

CC(C)CC(C)(O)C(N)=O (stereo unspecified)
inactive: [1] -5.15% | [2] -7.55% | [3] -29% | [4] -21.8% | [5] 0.35% | [6] -4.95%

COC(=O)C(C#N)(CCC(=O)c1ccccc1)CCC(=O)c1ccccc1
inactive: [1] 13.3% | [2] 17.3% | [3] 10.2% | [4] -8.65% | [5] 17.8% | [6] 9.8%

Cc1ccc(S(=O)(=O)CC(O)(C(C)C)C(C)C)cc1
inactive: [1] -19% | [2] -8.6% | [3] -14.2% | [4] 12.8% | [5] 16.6% | [6] -17.4%

C=C(C)C(CCC)(C(=O)OCC)C(=O)OCC
inactive: [1] 3.05% | [2] -9.15% | [3] 12.6% | [4] -4.3% | [5] -13.2% | [6] -14.1%

O=C(COc1ccccc1)Nc1cccc(C(=O)O)c1
inactive: [1] 1.2% | [2] 13.5% | [3] 21.9% | [4] 0.9% | [5] 36.6% | [6] 32.2%

Cc1ccc(C(=O)Nc2ccc(CP(=O)(O)O)cc2CP(=O)(O)O)cc1NC(=O)Nc1cc(C(=O)Nc2ccc(CP(=O)(O)O)cc2CP(=O)(O)O)ccc1C
inactive: [1] -10.8% | [2] -5.45% | [3] -12.1% | [4] -0.25% | [5] 0.4% | [6] 9.65%

Cc1ccc(N=Cc2ccc(C(N)=S)cc2)cc1
inactive: [1] 7.05% | [2] 21.3% | [3] 1.45% | [4] -17.4% | [5] 18.8% | [6] 24%

CCOC(=O)c1[nH]n(-c2ccccc2)c(=O)c1C=NC(C)=S
inactive: [1] -32.2% | [2] -25.6% | [3] -16.6% | [4] 7.1% | [5] -12% | [6] -18.9%

COC(=O)c1c2c(cc3c1CC1(C3)Cc3cc4c(c(C(C)=O)c3C1)CCC4)C=CC2 (stereo unspecified)
inactive: [1] 0.15% | [2] -12.3% | [3] -26.1% | [4] 1.35% | [5] -5.75% | [6] -22.6%

CCN(CC(O)COc1ccc2c(c1)[n+]([O-])nc(N)[n+]2[O-])C(C)=O (stereo unspecified)
inactive: [1] 46.5% | [2] 38% | [3] 40.3% | [4] 38.9% | [5] 31% | [6] 38.8%

COc1ccc(-c2nc(SCc3ccc(Cl)cc3)[nH]c(=O)c2CCO)cc1
inactive: [1] 32.3% | [2] -7.75% | [3] -4.45% | [4] 3.15% | [5] -3.45% | [6] 10.4%

O=C1CN(c2ccccc2)C(=O)CN1CCN1CC(=O)N(c2ccccc2)CC1=O
inactive: [1] -34% | [2] 14.8% | [3] -4.5% | [4] -2.3% | [5] -31.5% | [6] -8.6%

CC1(C)COC(c2ccc3ccccc3c2)OC1
inactive: [1] 26% | [2] 10.7% | [3] -6.2% | [4] -21.9% | [5] 35.4% | [6] -5.8%
